# HT1080NT lethal: kills 2HG-producing HT-1080-NT fibrosarcoma cells. HT-1080-NT fibrosarcoma viability, CellTiter-Glo ATP luminescence, 48 h. Potency, µM (highest dose often 46.1 µM), for the others: at the top dose activity, negative = less viability, usual class: cytotoxic. hit rate 1.6% among 360,000. AID 686970;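 also: NT is the 2HG producing partner of a matched IDH1 knockdown line; 0% = DMSO-treated cells and -100% = media-only wells without cells; nearly all actives have a fitted effect of over 55% in size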
#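 Fibrosarcoma NT cells, 750 per well in 5% FBS RPMI, were exposed to compound for 48 hours. Viability: CellTiter-Glo luminescence.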
# KB-3-1 tox: kills parental KB-3-1 adenocarcinoma cells; KB-3-1 viability, CellTiter-Glo ATP luminescence, 72 h; Potency, µM (titrated, usually from 46.1 µM), most hits filed as cytotoxic; hit rate 1.4% among 400,000; also: nearly all actives have a fitted effect of over 60% in size
#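 Screening of KB-3-1 cells (DMEM, 10% FBS, phenol-red free) ran from lowest to highest compound concentration; after 72 h at 37 °C viability was read luminescently and curves fitted.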
# KB-V1 MDR tox: kills drug-selected multidrug resistant KB-V1 cells; Potency, µM (doses to about 46.1 µM), actives largely listed as cytotoxic; hit rate 3.4% among 400,000; KB-V1 MDR cells viability, CellTiter-Glo, 72 h; also: nearly all actives have a fitted effect of over 60% in size
#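 Following 72 h at 37 degrees C with compound, KB-V1 cell viability was read by CellTiter-Glo luminescence, medium being phenol-red-free DMEM plus 10% FBS; concentration-response parameters came from normalized, curve-fitted qHTS data.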
# DT40 TDP1 no CPT: qHTS for Inhibitors of human tyrosyl-DNA phosphodiesterase 1 (TDP1): qHTS in cells in absence of CPT; DT40 Tdp1-/- hTDP1 cells, no CPT, ATP luminescence, 48 h; Potency, µM (doses to about 46.2 µM), for inactives: top-dose activity change, negative = growth inhibition, most hits filed as inhibitors; hit rate 15% among 420,000; also: nearly all actives have a fitted effect of over 55% in size
#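 Growth of hTDP1-complemented DT40 Tdp1-knockout cells is measured by ATP luminescence after at least 48 hr compound exposure at 37 °C, with DMSO substituting for the 20 nM CPT used in the parallel screen.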
# TDP1 cell CPT: DT40-hTDP1 cell growth loss with CPT; chicken DT40 Tdp1-/-;hTDP1 cells + 20 nM CPT, ATP luminescence, 48 h; Potency, µM (highest dose often 46.2 µM), for inactives: at the top dose activity change, negative = growth inhibition, hits mostly inhibitors; AID 686979; hit rate 12% among 420,000; also: nearly all actives have a fitted effect of over 55% in size
#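 Cell growth measured by CellTiter-Glo luminescence after a minimum 48 h, 37 C compound exposure with 20 nM CPT in Tdp1-knockout DT40 cells stably expressing hTDP1, seeded 400/well; qHTS titration format.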
# HT1080 IDH1KD tx: kills HT-1080 cells with IDH1 knockdown; HT-1080 IDH1 knockdown viability, ATP luminescence, 48 h; Potency, µM (titrated, usually from 46.1 µM), for the others: top-dose activity, negative = toxicity, usual class: cytotoxic; hit rate 2% among 360,000;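 also: 0% = DMSO wells and -100% = cell-free medium wells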
#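 In this qHTS, HT-1080 cells depleted of IDH1 are exposed for 48 h at 37 °C to compound titrations. Toxicity is scored from CellTiter-Glo luminescence, with DMSO as full viability and medium alone as none.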
# * = called active by the depositor; i = inactive; ? = inconclusive; . = no result shown; [ ] = dose if it differs, or a comment. A selection: hits, their analogues and other compounds. The true share with any hit is near 19%. Calls follow the shape of the dose curve; as a rule, active = well fitted curve in the direction sought with a large enough effect; inconclusive = small, poorly fitted or top-dose-only effect, or another doubt; inactive = no such curve, though single readings can be large; an effect the other way counts as inactive or inconclusive. Unless noted, % is scaled to controls: 0 for no effect and ±100 for the full control effect; potency is read from the fitted curve at half-maximal effect.
SMILES,HT1080NT lethal,KB-3-1 tox,KB-V1 MDR tox,DT40 TDP1 no CPT,TDP1 cell CPT,HT1080 IDH1KD tx
O=C(/C=C/c1cccc([N+](=O)[O-])c1)c1cccs1,10µM*,?,?,2.3µM*,3.7µM*,16µM*
CN(C)c1ccc(-c2csc(C(O)c3ccccc3)n2)cc1 (configuration not stated),-6%,i,i,?,?,-19%
CCCc1cc(=O)[nH]c(Nc2ccc(Cl)cc2)n1,-21%,?,?,16µM*,?,?
CN(C)c1ccc(CNC(=O)C2CCN(c3nnc(-n4cccc4)s3)CC2)cc1,.,i,i,?,-24%,.
Cn1nc(C(=O)Nc2ccc3c(c2)OCCO3)c2ccccc2c1=O,-1%,i,i,-7%,-18%,7%
O=C(CS(=O)(=O)c1cccc2nsnc12)Nc1cc(F)ccc1F,.,i,i,-14%,-6%,.
CCOC(=O)c1cc(-c2csc(Nc3ccccc3Cl)n2)on1,-2%,i,i,-6%,0%,-1%
C(=C\c1ccccc1)/CN1CCN(C(c2cccs2)c2nnnn2Cc2ccccc2)CC1 (configuration not stated),?,?,?,21µM*,?,?
Cc1cc2ccccc2n1CCNC(=O)c1cc(C(F)(F)F)cc(C(F)(F)F)c1,.,i,i,?,?,.
COc1ccc(OC)c(-c2cc(C(=O)NCc3cccs3)no2)c1,-27%,i,16µM*,?,21µM*,?
COc1ccc(NC(=O)C(c2ccncc2)n2c(=O)c(-c3ccccc3)nc3ccccc32)cc1 (configuration not stated),-23%,i,i,?,?,?
COc1ccc(Cc2c(-c3cccc(Cl)c3)nc3ccc(Cl)cn23)c(C)c1,-28%,i,i,?,26µM*,-25%
CCc1ccccc1NC1=NCC(=O)N1Cc1ccc(OC)cc1,-10%,i,i,-16%,?,3%
CC(=O)NS(=O)(=O)c1ccc(NC(=O)CSc2ccc(C)cc2)cc1,8%,i,i,5%,-16%,22%
CCc1ccc(NC(=O)Cn2c(=O)n(-c3cccc(OC)c3)c(=O)c3c(C)c(C(=O)N(C)C)sc32)cc1,.,.,.,-7%,1%,.
CCOc1ccc(NC(=O)c2c(NCc3cccs3)sc3c2CCCCC3)cc1,.,i,i,23µM*,?,.
CCc1ccc2oc(C(=O)NCc3ccc(S(N)(=O)=O)cc3)c(C)c2c1,-2%,?,i,-18%,-18%,-28%
CN(C)S(=O)(=O)c1cccc(NC(=O)CSc2nc3ccccc3n2-c2ccccc2)c1,-23%,?,2.3µM*,26µM*,?,?
O=C(OCC(=O)N1CCN(S(=O)(=O)c2ccc(Cl)cc2)CC1)c1ccc([N+](=O)[O-])o1,6%,?,i,?,18µM*,9%
O=C(CSc1nc2c(oc3ccccc32)c(=O)n1-c1ccccc1)Nc1ccccc1F,.,i,i,?,?,.
CC(=O)N1CCc2c(sc(NC(=O)C3COc4ccccc4O3)c2C(N)=O)C1 (configuration not stated),-4%,i,?,?,21µM*,-6%
O=[N+]([O-])c1ccc2c(c1)C=C/C2=C\c1ccccc1,.,i,i,-11%,-19%,.
O=C(/C=C/c1ccc(Br)cc1)c1ccco1,?,?,i,16µM*,7.3µM*,?
Cc1ccc(S(=O)(=O)Nc2ccccc2N2CCCCC2)cc1,?,?,?,16µM*,?,?
O=[N+]([O-])c1ccc(O)c(Nc2ncnc3ccc(Br)cc23)c1,?,?,i,12µM*,-20%,?
SMILES,HT1080NT lethal,KB-3-1 tox,KB-V1 MDR tox,DT40 TDP1 no CPT,TDP1 cell CPT,HT1080 IDH1KD tx
Cc1c(C(=O)NCc2ccc(F)cc2)sc(=O)n1Cc1ccc(Cl)c(Cl)c1,?,?,16µM*,?,?,?
CCN1CCN(c2ccc(S(=O)(=O)N3CCOCC3)cc2NC(=O)C(C)Oc2cccc(Cl)c2)CC1 (configuration not stated),-11%,i,i,?,?,-2%
CNC(=S)N/N=C(\C)c1ccc(-n2ccnc2)cc1,12%,i,i,4%,-3%,1%
N#CC1C(=O)c2ccccc2C1c1ccccc1 (configuration not stated),?,i,i,?,?,12µM*
O=C(Cc1ccc(Cl)cc1)NCCCNC(=O)c1cccnc1,-29%,i,i,-12%,-23%,?
O=C(CNc1ccccc1)N/N=C/c1ccc([N+](=O)[O-])o1,-25%,?,?,7.3µM*,10µM*,-21%
CCOC(=O)c1c(NC(=O)COc2ccccc2)sc(C(C)=O)c1C,.,i,?,.,.,.
CN(C)C(=O)CCC(=O)N1CCCC(C(=O)c2ccc(C(F)(F)F)cc2)C1 (configuration not stated),-7%,i,i,26µM*,?,-3%
COc1ccc(CNC(=O)C(C)OC(=O)CN2C(=O)COc3ccccc32)cc1 (configuration not stated),6%,i,i,-6%,-1%,6%
Cc1sc(Nc2ccc([N+](=O)[O-])cc2)nc1-c1c(C)n(C)n(-c2ccccc2)c1=O,26%,i,i,23µM*,?,15%
COc1ccc(CNC(=O)CCc2c(C)nn(-c3ccc(N4CCCC4)nn3)c2C)c(OC)c1,.,.,.,-12%,0%,.
COC(=O)C(Cc1ccccc1)NC(=O)CNC(=O)c1ccc(Br)cc1 (configuration not stated),-13%,i,i,-6%,6%,2%
CSCC(=O)N1CCCC(CNC(=O)c2ccc(-c3ccccc3)cc2)C1 (configuration not stated),-10%,i,i,23µM*,23µM*,0%
COC(=O)c1c(NC(=O)CSc2nccn2C)sc(C)c1C,-1%,i,?,-3%,4%,-4%
NC(=O)c1cccc(-c2ccnc3c2CC(C(=O)NCc2ccco2)O3)c1 (configuration not stated),?,6.5µM*,i,2.9µM*,3.7µM*,4.1µM*

# Screening data as filed in PubChem BioAssay.
